The results in this text go back to PubChem BioAssay (EPA / NIEHS).

Assay [1] addresses Cellular tumor antigen p53 (Homo sapiens) (UniProt P04637). In words: TOX21_p53_BLA_p3_ratio: Tox21 HCT-116 p53 Agonism Beta-lactamase Assay, Ratio, Phase 3 (AID 2283596). Put shortly: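 HCT116 p53-bla cells (4000/well) given compound in DMSO (217-fold dilution) after 5 h, incubated 16 h at 37C. CCF4-AM substrate 2 h at room temperature; 460/530 nm emission ratio, gain fitted against DMSO.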

Assay [2] can be described thus: TOX21_p53_BLA_p4_viability: Viability Assessment in the Tox21 HCT-116 p53 Agonism Beta-lactamase Assay, Phase 4 (AID 2283597).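 Also: hits lower the luminescence signal meaning cytotoxicity.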 The method in brief:
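Compound exposure of HCT116 cells lasts 16 h at 37C, 5% CO2, with DMSO stocks diluted 217-fold. Cellular ATP is then quantified by CellTiter-Glo luminescence after 30 min at room temperature.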

The target in assay [3] is Cellular tumor antigen p53 (Homo sapiens) (UniProt P04637). The experiment in a line: TOX21_p53_BLA_p5_ratio: Tox21 HCT-116 p53 Agonism Beta-lactamase Assay, Ratio, Phase 5 (AID 2283599). Put shortly:
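HCT-116 cells carrying a p53-inducible beta-lactamase reporter were seeded at 4000 cells/well and dosed after 5 h with compound in DMSO (217-fold dilution). After 16 h at 37C, CCF4-AM substrate was added for 2 h, and the 460/530 nm emission ratio was scored as gain-of-signal versus DMSO.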

A short description of assay [4]: TOX21_p53_BLA_p5_viability: Viability Assessment in the Tox21 HCT-116 p53 Agonism Beta-lactamase Assay, Phase 5 (AID 2283600). The method in brief: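 Counter-readout for cytotoxicity: ATP-dependent luminescence from CellTiter-Glo, read in the beta-lactamase wells after 30 min at RT, following a 16 h compound exposure at 37C.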
The target of assay [5] is Cellular tumor antigen p53 (Homo sapiens) (UniProt P04637). In words: TOX21_p53_BLA_p4_ratio: Tox21 HCT-116 p53 Agonism Beta-lactamase Assay, Ratio, Phase 4 (AID 2283601). Put shortly: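 HCT116 cells carrying an inducible beta-lactamase reporter were plated at 4000 cells/well, rested 5 h, then exposed to compounds in DMSO (217-fold dilution) for 16 h at 37C. CCF4-AM substrate was loaded 2 h at room temperature; 460/530 nm emission ratio scored gain-of-signal versus DMSO.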

The nature of assay [6]: Tanguay_ZF_120hpf_MORT_legacy: (Legacy) Oregon State University Tanguay Lab 120 Hour Post-fertilization zebrafish Assay for Mortality (AID 2283633). Put shortly:
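Mortality endpoint from a multiplexed whole-embryo zebrafish screen. Dechorionated wild-type embryos received compound at 6 hpf and remained under static exposure at 28C until 120 hpf, with death noted as a present/absent call.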

Assay [7] is described as follows: Tanguay_ZF_120hpf_YSE_legacy: (Legacy) Oregon State University Tanguay Lab 120 Hour Post-fertilization zebrafish Assay for Yolk Sac Edema (AID 2283634). The method in brief:
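Readout: presence or absence of yolk sac edema at 120 hpf, fitted upward against DMSO controls. Exposure ran statically from 6 hpf in dechorionated embryos kept at 28C.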

A short description of assay [8]: Tanguay_ZF_120hpf_EYE_legacy: (Legacy) Oregon State University Tanguay Lab 120 Hour Post-fertilization zebrafish Assay for Eye Malformation (AID 2283636).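 Also: binary presence or absence of eye malformation scored by brightfield in 120 hpf larvae.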 Put shortly: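 Dechorionated wild-type Tropical 5D zebrafish embryos were exposed statically from 6 hpf, one per well, to 120 hpf at 28C in sealed, foil-covered plates with 0.64% DMSO. Eye malformation was scored present/absent by brightfield microscopy against DMSO controls.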

The nature of assay [9]: Tanguay_ZF_120hpf_SNOU_legacy: (Legacy) Oregon State University Tanguay Lab 120 Hour Post-fertilization zebrafish Assay for Snout Malformation (AID 2283637). The method in brief: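 Tropical 5D wild-type zebrafish embryos, dechorionated with pronase at 4 hpf, were exposed singly from 6 hpf to 120 hpf statically at 28C in 0.64% DMSO. Snout malformation was scored present/absent by brightfield microscopy, fitted against DMSO.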

Molecules are shown by their SMILES. Values joined by “and” are separate entries in the source; they are usually repeats but may differ in a detail not shown here. Equal values may be shown once. Records with an inconclusive call do not appear. Some structures have more than one record in an assay (separate samples or runs), and their calls can disagree. Active and inactive are the calls of the source. The calls were made as follows: active = hit-call score of the fitted dose curve at least 0.9, where 1 is the maximum; inconclusive = response in the unintended direction; inactive = score below 0.9.

Cellular tumor antigen p53 (Homo sapiens), sequence (P04637 whole entry, looked up): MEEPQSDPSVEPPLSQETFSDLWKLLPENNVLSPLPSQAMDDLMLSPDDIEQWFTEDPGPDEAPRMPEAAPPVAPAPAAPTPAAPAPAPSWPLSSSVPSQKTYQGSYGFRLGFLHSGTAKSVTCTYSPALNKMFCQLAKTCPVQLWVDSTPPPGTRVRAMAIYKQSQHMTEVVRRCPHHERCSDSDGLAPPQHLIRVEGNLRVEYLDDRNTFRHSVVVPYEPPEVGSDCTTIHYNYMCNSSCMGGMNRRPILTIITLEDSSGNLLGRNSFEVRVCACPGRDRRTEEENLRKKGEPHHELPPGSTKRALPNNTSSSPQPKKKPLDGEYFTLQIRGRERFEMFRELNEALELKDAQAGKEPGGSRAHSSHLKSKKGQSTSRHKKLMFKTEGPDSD

On to `CCCC(O)C(CC)CO` (stereo not given), for which the result in assay [1], in assay [2], in [3], in assay [4] and in assay [5] was inactive.
For `CC1COC(=O)O1` (stereo not given), the outcome in assay [1] was inactive.
Consider `O=Cc1ccccc1O`, for which the result in assay [1], in assay [2], in assay [3] and in assay [4] was inactive.
By AC50 is commonly meant the concentration giving half of the maximal activity seen. For `C[C@]12CC[C@@H]3c4ccc(O)cc4CC[C@H]3[C@@H]1CC[C@@H]2O`, the AC50 in [1] was 32 µM (active) and 34.9 µM (active); in assay [3], 31.7 µM (active) and 34.6 µM (active); in [5] it was 31.4 µM (active) and 17.7 µM (active) and 15.6 µM (active). For the same compound, the outcome in [1], in assay [2], in assay [3], in assay [4], in [6] and in assay [7] was inactive. Besides, the result in assay [8] and in [9] was inactive.
As to `NC(=O)c1cccnc1`, the outcome in assay [1], in assay [2], in assay [3], in [4] and in assay [5] was inactive.
Turning to `CCCCCCCCCOS(=O)(=O)O`, the outcome in assay [1], in assay [2], in assay [3], in assay [4] and in [5] was inactive.
Turning to `CCCCCCCCCCCCCC(=O)OCC`, the result in assay [1], in [2], in assay [3] and in assay [4] was inactive.
`CC(C)(CO)CO`: the outcome in [1], in [2], in assay [3], in assay [4] and in assay [5] was inactive.
Consider `C=CC(C)CCCC(C)(C)O` (stereo not given), for which the result in [1], in assay [2], in assay [3], in [4] and in [5] was inactive.
On to `CN1CCc2cccc3c2[C@H]1Cc1ccc(O)c(O)c1-3`, for which the outcome in assay [1], in [2], in [3], in [4] and in assay [5] was inactive. Also, the AC50 in assay [2] is 35.5 µM (active) and 44.9 µM (active); in assay [3], 86.8 µM (active); in assay [5], 67.3 µM (active).
As for `CCC(=O)OC(C)(C)C1CC=C(C)CC1` (stereo not given), the result in assay [1], in assay [2], in [3], in [4] and in [5] was inactive.
For the compound `O=c1cc(-c2ccc(O)cc2)oc2cc(O)cc(O)c12`, the AC50 was 14.6 µM (active) in assay [1] and 13.4 µM (active) in [5]. Further, the result in [1], in [2], in [3], in assay [4] and in [5] was inactive.
